The panel holds about 83,000 compounds, 20% with a hit somewhere; the sample as a whole holds those more often.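 Growth was measured after 48 h exposure to one concentration of compound in 96-well plates. Values under 10 count as active.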 Calls of active or inactive are those of the source.
These molecules were tested on SNB-19 CNS (assay: NCI-60 one-dose screen, 48 h (100 = growth as untreated, 0 = no growth, -100 = all killed)). Details: 10 µM unless noted.

SMILES	growth
Cn1cc(-c2cc3nc(-c4cn(C)c5ncccc45)cc(N)n3n2)c2cc(Cl)ccc21	-88.1% (active)
CC12CC[C@@H]3[C@]4(C)COC(c5c(F)cccc5F)O[C@@H]4CC[C@@]3(C)[C@@H]1CC(C1=CCOC1=O)O2 (stereo partly drawn)	63.2% (inactive)
Cc1nc(Nc2ncc(C(=O)Nc3c(C)cccc3Cl)s2)cc(N2CCN(CCCNC(=O)COc3ccc(C4CCC(=O)NC4=O)cc3)CC2)n1 (stereo not drawn)	47.9% (inactive)
Cn1cc(NC(=O)c2cc(NC(=O)c3ccc(/C=C/c4ccccc4)cc3)cn2C)cc1C(=O)NCCCN1CCOCC1	70.4% (inactive)
Cc1ccccc1[C@H]1C(C(=O)c2ccc(Cl)cc2)C2(N[C@@H]1c1ccccc1)C(=O)Nc1ccc(Br)cc12 (stereo partly drawn)	38.4% (inactive)
Brc1ccc(N/N=C/c2c[nH]c3ccc(Br)cc23)nc1	4.49% (active)
C=C1CCC2C3(C)COC(c4ccccc4)OC3CCC2(C)C1CC(Sc1ccccc1)C1=CCOC1=O (stereo not drawn)	85.5% (inactive)
Clc1cccc(N/N=C/c2c[nH]c3ccc(Br)cc23)n1	20.5% (inactive)
COc1c(F)ccc(C(=O)Nc2ccc3nc(NC(=O)C4CCCN(S(=O)(=O)c5cccc(C(F)(F)F)c5)C4)sc3c2)c1F (stereo not drawn)	72.6% (inactive)
O=c1oc2ccc(Br)cc2cc1C1=CSc2nc3sc4c(c3c(=O)n2N=C1)CCCC4	97% (inactive)
CC(=O)/C=C/c1cccc2c1C(=O)NC(C)(c1cc3cc(Br)ccc3oc1=O)N2 (stereo not drawn)	51.8% (inactive)
O=c1[nH]c(=O)c2c(-c3cc4ccccc4oc3=O)ccnc2[nH]1	75.5% (inactive)
O=C(/C=C/Nc1ccc2oc(=O)ccc2c1)c1cc2cc(Br)ccc2oc1=O	97.5% (inactive)
CC1(c2cc3cc(Cl)ccc3oc2=O)NC(=O)c2c(/C=C/C(=O)OC3CC4CCC3(C)C4(C)C)cccc2N1 (stereo not drawn)	52.9% (inactive)
COc1ccc(-c2ccnc(SCc3cc4ccccc4[nH]c3=O)n2)cc1OC	-7.41% (active)
CC12CC[C@@H]3[C@]4(C)COC(c5cn[nH]c5-c5cccc(Br)c5)O[C@@H]4CC[C@@]3(C)[C@@H]1CC(C1=CCOC1=O)O2 (stereo partly drawn)	51.2% (inactive)
O=C(c1ccc(OCCN2CCOCC2)cc1)C1[C@H](c2ccc(Cl)cc2)[C@@H](c2ccccc2)NC12C(=O)Nc1ccc(Br)cc12 (stereo partly drawn)	37.4% (inactive)
COc1ccc2c(c1)c(/C=N/Nc1ccc3ccccc3n1)cn2C	71.3% (inactive)
CN(C)CCOc1ccc(C(=O)C2[C@H](c3ccc(Cl)cc3)[C@@H](c3ccccc3)NC23C(=O)Nc2ccc(Br)cc23)cc1 (stereo partly drawn)	54.1% (inactive)

SMILES	growth
O=c1[nH]c2ccc(Cl)cc2cc1CSc1nccc(-c2ccc(Cl)cc2)n1	40.4% (inactive)
COc1cccc(/C=C/c2nc3ccccc3c(=O)n2CC(=O)Nc2ccc(Cl)cc2)c1	76.3% (inactive)
CCCSc1nc(Nc2ccc(S(N)(=O)=O)cc2)c(C#N)c(-c2cc(OC)c(OC)c(OC)c2)n1	43.8% (inactive)
CC(/C=C1\SC(=S)N(CCCC(=O)NC(CC(C)C)C(=O)O)C1=O)=C\c1ccccc1 (stereo not drawn)	93.8% (inactive)
COc1ccc(/C=C/c2nc3ccccc3c(=O)n2CC(=O)Nc2ccc(Cl)cc2)cc1	77.4% (inactive)
Cn1cc(-c2cc3nc(-c4cn(C)c5ncc(Br)cc45)cc(N)n3n2)c2cc(Cl)ccc21	-74.2% (active)
Cn1cc(-c2cc(N)n3nc(-c4cn(C)c5ncccc45)cc3n2)c2cccnc21	101% (inactive)
Cc1ccc([C@H]2C(C(=O)c3ccc(Cl)cc3)C3(N[C@@H]2c2ccccc2)C(=O)Nc2ccc(Cl)cc23)cc1 (stereo partly drawn)	66.2% (inactive)
O=C(Cn1c(/C=C/c2ccccc2)nc2ccccc2c1=O)Nc1ccc(Cl)cc1	52.8% (inactive)
CC12CC[C@@H]3[C@]4(C)COC(c5cn[nH]c5-c5cccc(Cl)c5)O[C@@H]4CC[C@@]3(C)[C@@H]1CC(C1=CCOC1=O)O2 (stereo partly drawn)	56.8% (inactive)
CCCCSc1nc(Nc2ccc(S(N)(=O)=O)cc2)c(C#N)c(-c2cc(OC)c(OC)c(OC)c2)n1	54.5% (inactive)
CCOC(=O)/C=C/c1cccc2c1C(=O)NC(C)(c1cc3cc(Cl)ccc3oc1=O)N2 (stereo not drawn)	33.8% (inactive)
O=C(c1ccc(OCCN2CCOCC2)cc1)C1[C@H](c2ccc(Cl)cc2)[C@@H](c2ccccc2)NC12C(=O)Nc1ccc(Cl)cc12 (stereo partly drawn)	41% (inactive)
CC(C)c1sc(NC(=O)c2cc(NC(=O)c3cc(NC(=O)c4nccn4C)cn3C)cn2C)nc1C(=O)NCCCN(C)C	48.1% (inactive)
COc1c(F)ccc(C(=O)Nc2ccc3nc(NC(=O)C4CCCN(S(=O)(=O)c5ccc(Cl)cc5)C4)sc3c2)c1F (stereo not drawn)	82.5% (inactive)
O=C(N1c2ccccc2Sc2ccccc21)n1ccc2cccnc21	74.3% (inactive)
Cn1cc(-c2cc(N)n3nc(-c4cn(C)c5ncc(Br)cc45)cc3n2)c2cc(Br)cnc21	10% (inactive)
CC1=C(C#N)C2=NNCC(c3ccccc3)=NN2C(c2ccccc2)=C1	97.3% (inactive)
C=C1CC[C@@H]2[C@]3(C)COC(c4cn[nH]c4-c4ccc(F)cc4)O[C@@H]3CC[C@@]2(C)[C@@H]1C/C=C1/C(=O)OCC1O (stereo partly drawn)	21.6% (inactive)

— PubChem BioAssay (NCI)
